The results in this text go back to PubChem BioAssay.

Assay [1] is described as follows: resazurin metabolic signal in HepG2 cells – cell-based, resazurin fluorescence, 24 h, PK04 Diversity Set, profiling panel (AID 1172). To be noted: HepG2 viability, higher = more signal.
A short description of assay [2]: budding yeast growth changes without added modifier – OD600, strain BY4716, 24 h, basal condition, primary screen (AID 1173). Conditions: S. cerevisiae BY4716 growth, OD600, 24 h; higher = more signal, called active from +8 up or from −8 down.
Assay [3] is described as follows: viability profiling in MM1S myeloma cells – cell-based, resazurin fluorescence, basal, 24 h, PK04 Diversity Set, profiling panel (AID 1174).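 Note: MM1S multiple myeloma cell line.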 Conditions: higher = more signal, called active from +8 up or from −8 down. (Resazurin is reduced to fluorescent resorufin, in cell work by metabolically active cells.)
For assay [4], the target named is Dihydroorotate dehydrogenase (quinone), mitochondrial (Plasmodium falciparum (isolate 3D7)) (UniProt Q08210). The assay can be described thus: inhibition of P. falciparum DHODH – biochemical, C-terminal His tag, absorbance 600 nm, primary screen (AID 1175).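 Note: recombinant parasite enzyme with a five histidine tag at its C terminus.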 Conditions: PfDHODH enzyme, DCIP absorbance 600 nm; higher = more signal, called active from +8 up or from −8 down.
Chain of Dihydroorotate dehydrogenase (quinone), mitochondrial (Plasmodium falciparum (isolate 3D7)) (Q08210 whole entry, looked up): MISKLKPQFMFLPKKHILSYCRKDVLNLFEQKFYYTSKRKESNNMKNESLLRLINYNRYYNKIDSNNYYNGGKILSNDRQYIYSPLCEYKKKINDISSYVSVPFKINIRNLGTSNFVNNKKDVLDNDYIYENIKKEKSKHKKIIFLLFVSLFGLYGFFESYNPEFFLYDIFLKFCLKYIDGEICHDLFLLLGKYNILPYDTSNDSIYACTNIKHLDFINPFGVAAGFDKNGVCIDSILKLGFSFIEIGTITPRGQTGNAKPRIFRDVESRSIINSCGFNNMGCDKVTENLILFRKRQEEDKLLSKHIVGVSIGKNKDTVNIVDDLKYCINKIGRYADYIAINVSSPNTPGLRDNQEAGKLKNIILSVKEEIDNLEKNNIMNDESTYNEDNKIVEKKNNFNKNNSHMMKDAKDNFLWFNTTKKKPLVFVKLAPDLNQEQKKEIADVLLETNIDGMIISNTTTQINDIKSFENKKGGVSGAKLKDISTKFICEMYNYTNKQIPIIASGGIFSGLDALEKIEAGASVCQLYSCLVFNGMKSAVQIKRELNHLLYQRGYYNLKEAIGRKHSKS

Assay [5] can be described thus: inhibition of PAO1 biofilm formation – strain PAO1, LB-PBS medium, absorbance 600 nm, primary screen (AID 1176). Conditions: P. aeruginosa PAO1 growth/biofilm, A600, 12 h; higher = more signal.
Assay [6] is described as follows: growth modulation of vineyard yeast isolate – strain RM11-1a, OD600, basal, 24 h, primary screen (AID 1177).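 Note: cultures grown under basal conditions with no added stressor.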 To be noted: S. cerevisiae RM11-1a growth, OD600, 24 h; higher = more signal, called active from +8 up or from −8 down.
Assay [7] is described as follows: growth of efflux-deficient E. coli DRC39 – strain DRC39, OD650, 24 h, E. coli filamentation inducers, primary screen (AID 1178).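 Note: growth measured as culture turbidity by optical density at 650 nm.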 Conditions: E. coli DRC39 acrAB, higher = more signal, called active from +8 up or from −8 down.
Assay [8] is described as follows: growth of efflux-deficient E. coli DRC39 – strain DRC39, OD650, 48 h, E. coli filamentation inducers, primary screen (AID 1179).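 Note: screen aims at cell division blockers that make cells filament.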 To be noted: E. coli DRC39 delta-acrAB growth, higher = more signal, called active from +8 up or from −8 down.
Assay [9] in a line: viability profiling in RPMI8226 myeloma cells – cell-based, resazurin fluorescence, basal, 24 h, PK04 Diversity Set, profiling panel (AID 1180).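 Note: RPMI8826 multiple myeloma cell line at 5000 cells per well.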 Conditions: higher = more signal.
The target in assay [10] is E3 ubiquitin-protein ligase XIAP (Homo sapiens) (UniProt P98170). Put plainly: small molecules binding XIAP protein – biophysical, small-molecule microarray, fluorescence 635 nm, primary screen (AID 1181).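 Note: score merges 667 nm emission and signal to noise over triplicate slides.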 To be noted: higher = more signal.
Chain of E3 ubiquitin-protein ligase XIAP (Homo sapiens) (P98170 whole entry, looked up, the tested form may be a part): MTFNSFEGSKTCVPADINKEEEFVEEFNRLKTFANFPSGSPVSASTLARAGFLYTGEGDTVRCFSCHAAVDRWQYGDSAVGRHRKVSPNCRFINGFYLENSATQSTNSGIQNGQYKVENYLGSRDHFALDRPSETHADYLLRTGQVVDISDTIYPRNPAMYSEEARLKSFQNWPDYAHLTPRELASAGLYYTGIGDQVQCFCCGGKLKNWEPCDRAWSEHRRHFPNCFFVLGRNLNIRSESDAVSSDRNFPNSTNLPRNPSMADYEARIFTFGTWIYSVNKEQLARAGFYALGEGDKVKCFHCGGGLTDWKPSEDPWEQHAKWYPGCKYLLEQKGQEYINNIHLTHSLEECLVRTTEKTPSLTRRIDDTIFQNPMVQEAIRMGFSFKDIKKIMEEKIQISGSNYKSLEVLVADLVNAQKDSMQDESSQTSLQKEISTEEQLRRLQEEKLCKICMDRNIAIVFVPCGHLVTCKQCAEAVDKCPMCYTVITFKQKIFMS
For assay [11], the system named is XIP peptide (Xip251-270) binding. The assay can be described thus: XIP fragment 251-270 binding compounds – biochemical, small-molecule microarray, fluorescence 635/667 nm, 0.1 µg/mL protein, primary screen (AID 1182). To be noted: fluorescent protein binding, 635 nm, higher = more signal, called active from +8 up or from −8 down.
The test system of assay [12] is XIP peptide (Xip251-270). Put plainly: compounds binding XIP fragment 251-270 – biochemical, small-molecule microarray, fluorescence 635/667 nm, 0.5 µg/mL protein, primary screen (AID 1183). Conditions: fluorescence 635 nm, higher = more signal.
The nature of assay [13]: blood-stage malaria parasite viability loss – strain 3D7, DAPI fluorescence, 100 nL, primary screen (AID 1184).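 Note: parasites grown inside human red blood cells in medium with human serum.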 To be noted: P. falciparum 3D7 growth, 3 d, higher = more signal.
Assay [14] has as its target Homeobox protein Hox-A13 (Mus musculus) (UniProt Q62424). The assay can be described thus: disruptors of Hoxa13 oligonucleotide interaction – biochemical, fluorescence polarization, labeled oligonucleotide, primary screen (AID 1185). Conditions: Hoxa13:DNA binding, 15 min, higher = more signal, called active from +8 up or from −8 down.
The nature of assay [15]: blockers of DNA damage checkpoint Chk1 activation – imaging, HeLa, hydroxyurea, phospho-Chk1 antibody, percent positive cells, primary screen (AID 1186). Conditions: hydroxyurea-induced phospho-Chk1 immunofluorescence imaging, higher = more signal.
A short description of assay [16]: blockers of DNA damage checkpoint Chk1 activation – imaging, HeLa, hydroxyurea, phospho-Chk1 nuclear intensity, primary screen (AID 1187). Conditions: hydroxyurea-induced phospho-Chk1 immunofluorescence imaging, higher = more signal.

Molecules are shown by their SMILES. The source made the active and inactive calls. Unless noted, the rule behind the calls is not given here.

Chain of Homeobox protein Hox-A13 (Mus musculus) (Q62424 whole entry, looked up): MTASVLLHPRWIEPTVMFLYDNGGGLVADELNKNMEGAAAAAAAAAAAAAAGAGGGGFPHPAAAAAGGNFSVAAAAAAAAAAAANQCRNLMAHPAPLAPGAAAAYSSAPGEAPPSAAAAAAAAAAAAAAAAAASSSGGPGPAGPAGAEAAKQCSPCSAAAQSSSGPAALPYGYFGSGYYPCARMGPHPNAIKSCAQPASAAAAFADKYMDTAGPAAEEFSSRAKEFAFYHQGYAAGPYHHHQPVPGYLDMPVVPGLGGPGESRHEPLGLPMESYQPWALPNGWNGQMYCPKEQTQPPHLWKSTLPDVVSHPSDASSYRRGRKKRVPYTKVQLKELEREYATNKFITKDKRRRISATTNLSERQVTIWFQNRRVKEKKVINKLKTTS

For the compound `CO[C@H]1O[C@H](CO)[C@@H](OC(=O)CCc2ccccc2)[C@@H]2OC(=O)[C@@H](Cc3ccccc3)C/C=C/C[C@H](Cc3ccccc3)C(=O)O[C@@H]12`, the z-score in [1] was 0.195; in [2], -0.559 (inactive); in [3], -0.887 (inactive); in [5] it was -0.661 (inactive); in assay [6], 0.532 (inactive); in assay [7], 1.06 (inactive). The z-score in assay [8] was 1.79 (inactive); in assay [9] it was 0.943; in assay [13], -0.655; in [14], -3.06 (inactive); in [15] it was -0.682 (inactive); in assay [16] it was -0.379 (inactive). Besides, the composite z-score is -1.53 (inactive) in assay [4], 0.913 in [10], -0.315 (inactive) in [11] and 0.506 in assay [12].

On to `COc1cc(NN2C(C(O)c3ccc(N(C)C)cc3)C=CC3C(=O)N(c4ccccc4)C(=O)C32)cc(OC)c1OC` (stereo not given), for which the z-score in [1] is -1.16; in assay [2], 0.744 (inactive); in [3], -0.581 (inactive); in assay [5] it was 0.794 (inactive); in [6] it was -0.591 (inactive); in assay [7] it was -0.0722 (inactive). Also, the z-score in assay [8] was -1.45 (inactive); in assay [9], -1.46; in assay [13], -0.289; in [14] it was -4.2 (inactive); in assay [15], 0.111 (inactive); in assay [16], -0.0651 (inactive). The composite z-score in assay [4] was -1.1 (inactive); in assay [10], 0.38; in [11] it was 0.596 (inactive); in assay [12] it was 0.0721.

Consider `C=CCC(OC(C)=O)[C@@H]1[C@@H](N(Cc2cccc3ccccc23)C(=O)Cc2ccc(OC)cc2)c2cc(OCCCO)ccc2N1C(=O)c1ccc(-c2ccccc2)cc1` (stereo not given in full), for which the z-score in [1] is -0.433; in [2], 0.376 (inactive); in assay [3] it was 0.551 (inactive); in assay [5], -0.121 (inactive); in assay [6] it was -0.352 (inactive); in assay [7], 0.144 (inactive). The z-score is -0.165 (inactive) in [8]; 0.0598 in assay [9]; -2.3 in [13]; -1.94 (inactive) in [14]; 0.577 (inactive) in assay [15]; -0.13 (inactive) in assay [16]. In addition, the composite z-score is -0.547 (inactive) in assay [4], -0.224 in [10], 0.377 (inactive) in [11] and 0.309 in [12].

With `CC(=O)NCCCC[C@@H]1NC(=O)[C@@H]2C[C@H](C(=O)NCCCCCN)[C@H](c3ccc(O)cc3)N2C1=O`, the z-score is -0.714 in [1]; -0.12 (inactive) in assay [2]; 0.707 (inactive) in assay [3]; 0.0094 (inactive) in [5]; -0.0659 (inactive) in assay [6]; -0.139 (inactive) in assay [7]. For the same compound, the z-score was -0.515 (inactive) in [8]; 0.0794 in assay [9]; -1.13 in assay [13]; -3.21 (inactive) in assay [14]; 0.156 (inactive) in [15]; 0.317 (inactive) in assay [16]. The composite z-score in assay [4] was 0.143 (inactive); in [10], 0.492; in assay [11], 0.0292 (inactive); in assay [12], 0.891.

With `COCCOC(=O)N1C(=O)[C@@]2(c3ccccc31)[C@H](C(=O)NC[C@H](O)c1ccccc1)[C@H]1C(=O)O[C@H](c3ccccc3)[C@H](c3ccccc3)N1[C@@H]2c1ccc(O)cc1`, the z-score in assay [1] was 0.248; in [2], 0.64 (inactive); in assay [3], -0.65 (inactive); in [5], 0.269 (inactive); in [6] it was 1.64 (inactive); in assay [7], -0.236 (inactive). The z-score is -0.803 (inactive) in [8]; -0.773 in assay [9]; -1.02 in [13]; -3.48 (inactive) in assay [14]; 0.326 (inactive) in [15]; 0.653 (inactive) in [16]. Also, the composite z-score is -0.0106 (inactive) in [4], -0.103 in [10], 0.26 (inactive) in [11] and 0.819 in assay [12].

On to `CCOC(=O)C[C@H]1[C@H](OC(=O)c2cc3ccccc3oc2=O)[C@@H](NC(=O)c2ccc3ccccc3n2)c2cc(OCCCO)ccc2N1C(=O)Cc1ccc(OC)cc1`, for which the z-score was 1.16 in assay [1]; -0.105 (inactive) in assay [2]; -0.76 (inactive) in assay [3]; -1 (inactive) in assay [5]; 0.796 (inactive) in assay [6]; 0.662 (inactive) in assay [7]. Also, the z-score is 0.0535 (inactive) in assay [8]; -0.284 in assay [9]; -1.42 in assay [13]; -3.15 (inactive) in assay [14]; 0.458 (inactive) in assay [15]; -0.301 (inactive) in [16]. For the same compound, the composite z-score in [4] was -0.543 (inactive); in assay [10], -0.173; in assay [11], -0.816 (inactive); in assay [12] it was 0.71.

On to `C=C[C@@H](OC)[C@H](OC(=O)Nc1ccc(OC)cc1)c1ccc(O)c(F)c1`, for which the z-score is -0.902 in [1]; -6.91 (inactive) in [2]; -0.967 (inactive) in assay [3]; 0.741 (inactive) in assay [5]; -0.175 (inactive) in [6]; 0.146 (inactive) in assay [7]. Moreover, the z-score was -0.355 (inactive) in assay [8]; -0.877 in assay [9]; -0.825 in assay [13]; -2.8 (inactive) in assay [14]; -0.528 (inactive) in assay [15]; -1.17 (inactive) in [16]. In addition, the composite z-score in [4] is -1.1 (inactive); in [10] it was 0.252; in [11], 0.65 (inactive); in assay [12] it was 0.741.

`O=C1OCCC=C[C@H]2OC34C=CCN(Cn5nnc6ccccc65)C(=O)[C@H]3N(CCCO)C(=O)[C@@H]4C12` (stereo not given in full): the z-score is -0.614 in assay [1]; -0.63 (inactive) in [2]; 0.157 (inactive) in assay [3]; -0.441 (inactive) in [5]; 0.227 (inactive) in assay [6]; -1.13 (inactive) in assay [7]. Moreover, the z-score was -0.951 (inactive) in [8]; -0.997 in assay [9]; -1.82 in assay [13]; -3.33 (inactive) in assay [14]; -0.628 (inactive) in assay [15]; -0.609 (inactive) in assay [16]. The composite z-score in assay [4] was -0.535 (inactive); in [10] it was -0.0351; in assay [11] it was 2.05 (inactive); in assay [12], -0.308.

In the case of `COc1ccc([Si](C)(C)[C@@H]2[C@@H](CCO)O[C@]3(C(=O)N(Cc4ccccc4)c4ccc(N5CCOC5=O)cc43)[C@H]2C)cc1`, the z-score was -1.13 in assay [1]; 1.81 (inactive) in assay [2]; -2.51 (inactive) in assay [3]; 0.933 (inactive) in assay [5]; 4.01 (inactive) in assay [6]; -0.957 (inactive) in assay [7]. In addition, the z-score is -0.978 (inactive) in assay [8]; -2.79 in [9]; -2.79 in assay [13]; -1.94 (inactive) in assay [14]; -1.29 (inactive) in [15]; -1.14 (inactive) in [16]. The composite z-score in [4] is -0.981 (inactive); in [10], 0.0605; in assay [11], 0.849 (inactive); in assay [12], 0.869.

Regarding `C=CC[C@@]1(C(=O)NCCCOC)N=C(c2ccc(OCCCO)cc2)O[C@@H]1c1ccccc1N=[N+]=[N-]`, the z-score in assay [1] was 1.06; in [2], -0.537 (inactive); in assay [3], -0.394 (inactive); in assay [5], -0.814 (inactive); in assay [6] it was 0.464 (inactive); in [7], 0.868 (inactive). Moreover, the z-score in assay [8] is 1.43 (inactive); in [9], -0.137; in assay [13] it was -2.29; in [14], -6.15 (inactive); in assay [15], -0.679 (inactive); in [16], -0.6 (inactive). Also, the composite z-score was 1.05 (inactive) in assay [4], 0.598 in assay [10], 0.05 (inactive) in assay [11] and 0.516 in assay [12].
